# Laboratory results: the antibiotic and cytotoxicity screens of Wong et al. (2023)
# Hit rate of the full screen: of about 39,000 compounds, about 1,500 (3.8%) were called active. This excerpt belongs to a sample that is enriched for actives.
# Test system: HSkMC (human skeletal muscle cells)
# Assay: cytotoxicity call (relative viability < 0.9)
# Conditions: 10 µM
row,Compound,cytotoxicity call
1,C[C@H]1CN([C@@H](C)CO)C(=O)Cc2cc(NS(=O)(=O)c3ccc(Cl)cc3)ccc2O[C@H]1CN(C)S(=O)(=O)c1cn(C)cn1,inactive
2,COc1cccc(NC(=O)N(C)C[C@H]2OCc3ccccc3-c3c(n(C)c4ccccc34)C(=O)N([C@@H](C)CO)C[C@H]2C)c1,inactive
3,C[C@H]1CN([C@@H](C)CO)S(=O)(=O)c2ccc(-c3ccc(C(=O)N(C)C)cc3)cc2O[C@@H]1CN(C)C(=O)C1CC1,inactive
4,CCC(C)C(N)C(=O)O (configuration not stated),inactive
5,O=C(c1ccc(S(=O)(=O)N2CCCCCC2)cc1)N(Cc1cccnc1)c1nc2c(F)cc(F)cc2s1,inactive
6,COc1ccc(-c2cnc3c(c2)C(=O)N([C@@H](C)CO)C[C@H](C)[C@H](CN(C)C(=O)Cc2ccccn2)O3)cc1,inactive
7,C[C@H](CO)N1C[C@H](C)[C@@H](CN(C)C(=O)Nc2ccc(F)cc2)OCCCC[C@H](C)Oc2ccc(NC(=O)Cc3ccccc3)cc2C1=O,inactive
8,COc1ccc2c3c([nH]c2c1)[C@@H](CO)N(C[C@]13CCN(CC1)Cc1ccccc1OC)C(=O)Nc1ccc(cc1)F,inactive
9,OCc1ccccc1-n1cncn1,inactive
10,C[C@H](CO)N1C[C@H](C)[C@@H](CN(C)Cc2ccc(Oc3ccccc3)cc2)Oc2c(NC(=O)c3ccc(-c4nccs4)cc3)cccc2C1=O,inactive
11,C[C@H](NC(=O)C[C@@H]1C[C@@H]2c3cc(NC(=O)Nc4ccc(C(F)(F)F)cc4)ccc3O[C@@H]2[C@@H](CO)O1)c1ccccc1,inactive
12,C[C@H](CO)N1C[C@H](C)[C@@H](CN(C)Cc2ccc(-c3ccccc3)cc2)Oc2c(NC(=O)c3nc4ccccc4s3)cccc2C1=O,inactive
13,C[C@H]1CN([C@@H](C)CO)C(=O)Cc2cc(NC(=O)CCCCCC(=O)Nc3ccccc3N)ccc2O[C@H]1CN(C)S(C)(=O)=O,inactive
14,Cc1ccc(-c2ccc3c(c2)O[C@H](CN(C)C(=O)CN(C)C)[C@H](C)CN([C@@H](C)CO)S3(=O)=O)cc1,inactive
15,COc1ccc(C[C@H](N)C(=O)N[C@H]2[C@@H](O)[C@@H](n3cnc4c(N(C)C)ncnc43)O[C@@H]2CO)cc1,active
16,N#C[C@H]1N[C@@H](CO)[C@@H]1c1ccccc1,inactive
17,C[C@@H]1CN([C@H](C)CO)C(=O)Cc2cc(NC(=O)Nc3ccccc3)ccc2O[C@@H]1CN(C)C(=O)Nc1cccc2ccccc12,inactive
18,C[C@@H]1CN([C@H](C)CO)C(=O)c2cccc(NC(=O)c3ccncc3)c2O[C@H]1CN(C)S(=O)(=O)c1ccccc1,inactive
19,Cc1ccccc1S(=O)(=O)N1C[C@@H](O)COC[C@H]2O[C@H](CC(=O)N3CCOCC3)CC[C@@H]21,inactive
20,C[C@@H]1CCCCO[C@@H](CN(C)Cc2ccc(C(F)(F)F)cc2)[C@@H](C)CN([C@@H](C)CO)C(=O)c2cc(NS(=O)(=O)c3ccccc3)ccc2O1,inactive

row,Compound,cytotoxicity call
1,Fc1cccc(-c2csc(COc3ccccc3Cl)n2)c1,inactive
2,C[C@H]1CN([C@@H](C)CO)C(=O)c2cc(NC(=O)Nc3ccccc3)ccc2O[C@@H]1CN(C)Cc1ccc(Cl)c(Cl)c1,inactive
3,C[C@@H]1CN([C@@H](C)CO)S(=O)(=O)c2ccc(C#C[C@@H](C)O)cc2O[C@@H]1CN(C)C(=O)c1ccncc1,inactive
4,CCS(=O)(=O)N1CC[C@]2(CC1)CN(CC1CCOCC1)[C@H](CO)c1c2c2ccc(cc2n1C)OC,inactive
5,CC1=CC[C@H](C(C)(C)O)CC1,inactive
6,C[C@@H]1CCCCO[C@H](CN(C)Cc2ccc3c(c2)OCO3)[C@H](C)CN([C@@H](C)CO)C(=O)c2cc(NC(=O)Nc3cccc4ccccc34)ccc2O1,active
7,C[C@@H]1CCCCO[C@@H](CN(C)Cc2ccc(C(F)(F)F)cc2)[C@@H](C)CN([C@H](C)CO)C(=O)c2cc(NC(=O)Nc3ccccc3)ccc2O1,inactive
8,C[C@@H]1CCCCO[C@@H](CN(C)C(=O)c2ccccc2)[C@@H](C)CN([C@H](C)CO)C(=O)c2cc(NC(=O)Cc3ccccc3)ccc2O1,inactive
9,C[C@H]1CCCCO[C@@H](CN(C)C(=O)Nc2cccc3ccccc23)[C@@H](C)CN([C@@H](C)CO)C(=O)c2cc(NS(=O)(=O)c3cccs3)ccc2O1,inactive
10,NC(=O)c1nc2c(s1)CCNCC2,inactive
11,O=C(C[C@@H]1CC=CC[C@H](NC(=O)OCC2c3ccccc3-c3ccccc32)C(=O)OC[C@H](Cc2ccccc2)NC1=O)N[C@H](CO)Cc1ccccc1,inactive
12,C[C@@H]1CN([C@H](C)CO)S(=O)(=O)c2ccc(-c3cccnc3)cc2O[C@H]1CN(C)C(=O)NC1CCCC1,inactive
13,COc1ccccc1S(=O)(=O)N[C@H]1CC[C@H](CCNC(=O)C2CC2)O[C@H]1CO,inactive
14,C[C@H](CO)N1C[C@H](C)[C@H](CN(C)C(=O)Nc2cccc(C(F)(F)F)c2)OCc2ccccc2-c2c(n(C)c3ccccc23)C1=O,active
15,CC(C)C[C@H](NC(=O)CNC(=O)c1cc(Cl)ccc1Cl)B1OC(=O)C[C@](CC(=O)O)(C(=O)O)O1,active
16,CN1C(=O)c2cc(NC(=O)C3CCOCC3)ccc2OC[C@H]2O[C@H](CC(=O)NCc3ccc4c(c3)OCO4)CC[C@H]21,inactive
17,CC1(COc2ccc3c(c2)ncn3-c2ccc3cccc(N4CCC(N)CC4)c3n2)COC1,active
18,COc1cc(N2CCC(O)CC2)ccc1Nc1cc(Nc2ccccc2S(=O)(=O)C(C)C)c2cc[nH]c2n1,inactive
19,C[C@@H]1CN([C@@H](C)CO)S(=O)(=O)c2ccc(-c3cncnc3)cc2O[C@@H]1CN(C)C(=O)C1CCCCC1,inactive
